Measurements published in PubChem BioAssay AID1053175 (ICCB-Longwood Screening Facility, Harvard Medical School, 2014).
Out of some 330,000 compounds screened, about 700 (0.21%) were called active. The full list was thinned out, with actives kept by preference. Values without a mark were called inactive.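 How the source made its calls: active means OD600 absorbance below the run mean of sample wells minus 3.6 SD, in any replicate (cut at about 0.56 in these data); inactive means the rest.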

Test: E. coli growth inhibition, primary screen, OD600 (AID 1053175)
Settings: Escherichia coli growth, OD600, 23 h; hits give low values

Question: Which OD600 absorbance does the source give for O=[N+]([O-])c1cnc2ccc3ccccc3c2c1 here?
Answer: The OD600 absorbance was 0.447 (active).

Question: Which OD600 absorbance does the source give for Oc1ccc(C=NNP(=S)(c2ccccc2)c2ccccc2)cc1O here?
Answer: The OD600 absorbance was 0.685.

Question: Which OD600 absorbance does the source give for O=C1NC(=O)N(c2ccccc2)C(=O)/C1=C/c1ccc([N+](=O)[O-])s1 here?
Answer: The OD600 absorbance was 0.531.

Question: For Nc1nonc1C(=O)NN=Cc1ccc([N+](=O)[O-])o1, which OD600 absorbance is on record?
Answer: Its OD600 absorbance is 0.449 (active).

Question: Which OD600 absorbance does the source give for CCN(CC)c1ccc([N+](=O)[O-])c2cccnc12 here?
Answer: The OD600 absorbance was 0.662.

Question: Which OD600 absorbance does the source give for CCCCCCCCCCCCn1ccc(=N)cc1 here?
Answer: Its OD600 absorbance is 0.07 (active).

Question: With CNC(=O)Nc1ccc(C(=O)NN=CC23CC[C@@H](O)CC2(O)CC[C@@H]2[C@@H]3CCC3(C)C(C4=CC(=O)OC4)CCC23O)cc1 (stereo not given in full) as the molecule, how does the OD600 absorbance read?
Answer: The OD600 absorbance was 0.72.

Question: For COC(=O)C1=C(c2ccc(OC(F)(F)F)cc2)CC2CCC1N2C(=O)NC1CC1 (stereo not given), which OD600 absorbance is on record?
Answer: The OD600 absorbance was 0.688.

Question: For COc1cccc(N2C(=O)NC(=O)/C(=C\c3ccc([N+](=O)[O-])s3)C2=O)c1, which OD600 absorbance is on record?
Answer: The OD600 absorbance was 0.482 (active).

Question: Which OD600 absorbance does the source give for COC(=O)C1=C(c2ccc(F)cc2OCc2ccccc2)CC2CCC1N2C(=O)NCc1ccco1 (stereo not given) here?
Answer: The OD600 absorbance was 0.626.

Question: With COCCNC(=O)N1C2CCC1C(C(=O)OC)=C(c1ccc(OC(F)(F)F)cc1)C2 (stereo not given) as the molecule, how does the OD600 absorbance read?
Answer: Its OD600 absorbance is 0.679.

Question: Which OD600 absorbance does the source give for C=C1C(=O)OC2CC(C)C3C=CC(=O)[C@@]3(C)C(O)C12 (stereo not given in full) here?
Answer: Its OD600 absorbance is 0.625.

Question: With CN1CCN(N=Cc2c[nH]c3ccccc23)CC1 as the molecule, how does the OD600 absorbance read?
Answer: Its OD600 absorbance is 0.702.

Question: With C[C@]12CCC3c4ccc(O)c(O)c4CCC3C1CCC2O (stereo not given in full) as the molecule, how does the OD600 absorbance read?
Answer: The OD600 absorbance was 0.667.

Question: With Cc1ccc(-n2c(-c3ccc([N+](=O)[O-])cc3)nc3ccccc3c2=O)cc1 as the molecule, how does the OD600 absorbance read?
Answer: The OD600 absorbance was 0.718.

Question: For COc1ccc(N2C(=O)/C(=C/c3ccco3)C(=O)NC2=S)cc1, which OD600 absorbance is on record?
Answer: The OD600 absorbance was 0.67.

Question: With CC12CCC3C(CCC4CC(=NO)CCC43C)C1CCC2O (stereo not given) as the molecule, how does the OD600 absorbance read?
Answer: Its OD600 absorbance is 0.701.

Question: With COC(=O)C1=C(c2cccc(OC)c2OC)CC2CCC1N2C(=O)N1CCOCC1 (stereo not given) as the molecule, how does the OD600 absorbance read?
Answer: Its OD600 absorbance is 0.685.

Question: With COc1ccc(-n2c(C=C3C(=O)Nc4ccccc43)nc3ccccc3c2=O)cc1 as the molecule, how does the OD600 absorbance read?
Answer: The OD600 absorbance was 0.706.

Question: For COC(=O)C1=C(c2ccc(S(C)(=O)=O)cc2)CC2CCC1N2C(=O)NCc1ccc(F)cc1 (stereo not given), which OD600 absorbance is on record?
Answer: Its OD600 absorbance is 0.701.
